KB-3-1 tox: kills parental KB-3-1 adenocarcinoma cells; KB-3-1 viability, CellTiter-Glo ATP luminescence, 72 h; Potency, µM (highest dose often 46.1 µM), actives largely listed as cytotoxic; actives 1.4% (n = 400,000); also: % is scaled to controls: 0 for no effect and ±100 for the full control effect; nearly all actives have a fitted effect of over 60% in size
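Parental KB-3-1 adenocarcinoma cells in phenol-red-free DMEM with 10% FBS were pin-treated with compounds at several concentrations, incubated 72 h at 37 °C, and viability read by CellTiter-Glo luminescence; concentration-effect curves were fitted after normalization.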
MCF10A rereplic: DNA re-replication induction in MCF 10a cells. actives 2.9% (n = 350,000). Potency, µM (series often up to 46.1 µM), without a hit: top-dose activity, positive = re-replication, most hits filed as activators. MCF 10A DNA re-replication, Hoechst nuclear intensity, 48 h; also: % of control where 0% means no effect; nearly all actives have a fitted effect of over 50% in size
KB-V1 cytotox: kills drug-selected multidrug resistant KB-V1 cells | KB-V1 MDR cells viability, CellTiter-Glo, 72 h | Potency, µM (doses to about 46.1 µM), hits mostly cytotoxic | actives 3.4% (n = 400,000) | AID 1347076; also: % is scaled to controls: 0 for no effect and ±100 for the full control effect; nearly all actives have a fitted effect of over 60% in size
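Luminescent ATP read-out (CellTiter-Glo, 10 min) measures survival of drug-selected KB-V1 MDR cells after 72 h, 37 degrees C compound exposure. Medium: phenol-red-free DMEM, 10% FBS. Values from fitted concentration-response curves.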
SW480 rerep: inducers of DNA re-replication in SW480 colon cancer cells; Potency, µM (doses to about 46.1 µM), for the others: top-dose re-replication activation, actives largely listed as activators; actives 1.8% (n = 340,000); SW480 DNA re-replication, Hoechst DNA content imaging, 48 h; also: % of control where 0% means no effect; nearly all actives have a fitted effect of over 55% in size
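First, 250 cells per well were seeded. Next, compound or vehicle (23 nL) was pinned in, plates sat 48 hr at 37 C. Finally Hoechst was added for 40 min before fluorescence scanning.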
ELG1 repair inh: inhibitors of ELG1-dependent DNA repair in HEK293T cells; Potency, µM (series often up to 46.1 µM), for inactives: at the top dose activity change, negative = inhibition, hits mostly inhibitors; AID 504467; HEK293T ELG1-luciferase reporter, luminescence, 16 h; DNA damage induced by 5-fluorouridine; actives 2.3% (n = 330,000); also: % is scaled to controls: 0 for no effect and ±100 for the full control effect; nearly all actives have a fitted effect of over 55% in size
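Reporter activity after DNA damage by 5-fluorouridine is monitored. Compound-treated cells incubate 16 hr at 37 °C, then ONE-Glo is added for 30 min before luminescence reading.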
Starred values were filed as active, the others as inactive; i = inactive; ? = inconclusive; / = not tested or not shown; ! = not active in a repeat. Sampled rows, rich in hits. Any-hit rate of the full collection: about 8.1%. Calls follow the shape of the dose curve; as a rule, active = well fitted curve in the direction sought with a large enough effect; inconclusive = small, poorly fitted or top-dose-only effect, or another doubt; inactive = no such curve, though single readings can be large; an effect the other way counts as inactive or inconclusive. Potency is read from the fitted curve at half-maximal effect.

SMILES	KB-3-1 tox	MCF10A rereplic	KB-V1 cytotox	SW480 rerep	ELG1 repair inh
CCN1CCN(Cc2c(O)ccc3oc(C)c(C(=O)Nc4ccc(OC)cc4)c23)CC1	i	/	i	/	/
COc1ccc(/C(=N/O)C(C)(C)NO)cc1	i	-7%	i	-12%	-1%
CN(c1ccccc1)c1ccc(/C=C/[N+](=O)[O-])cc1	?	7.3µM*	i	21µM*	?
COc1ccc(/C=C/c2onc(C)c2S(=O)(=O)N2CCC(C(=O)N3CCC(C)CC3)CC2)cc1	21µM*!	?	i	16%	?
O=S(=O)([N-]c1nc2ccccc2nc1-n1cc[n+](Cc2ccccc2)c1)c1ccccc1	i	6.5µM*	i	?	?
COc1ccc2c(c1)CC/C(=C/c1ccccn1)C2=O	i	?	i	?	?
OCCN(CCO)c1nc(-c2ccccc2)nc2c1oc1ccccc12	i	-3%	i	-5%	23µM*
c1ccc(N2CC3CCc4ccccc4C3=N2)cc1 (configuration not stated)	i	21µM*	i	7.3µM*	?
Cc1ccc(Cl)cc1N1CCN(CCCNC(=O)C2COc3ccccc3C2)CC1 (configuration not stated)	21µM*	/	i	/	/
CCn1nc(C)c(C(=O)Nc2cc(Oc3cc(C)cc(C)c3)cc([N+](=O)[O-])c2)c1C	18µM*	23µM*	3.3µM*	?	13µM*
COc1cccc(-c2nc(NCC3CCCO3)c3ccccc3n2)c1O (configuration not stated)	?	?	?	-4%	?
CCCCN(C)C(=O)c1ccc(Nc2nc(C(N)Cc3ccc(C(F)(F)F)cc3)cs2)nc1 (configuration not stated)	?	/	i	/	/
Cc1ccc(CNC(=O)CCn2nc(-c3ccc(Cl)cc3)ccc2=O)cc1	i	4%	23µM*	-4%	-11%
CC(C)Cc1nnc(NC(=O)c2ccc3c(c2)OCCO3)s1	i	-4%	i	9%	?
Cc1ccc(CCN2CC(C(=O)NC3CCC(C)CC3)CC2=O)cc1 (configuration not stated)	i	/	i	/	/
C=CCNc1sc(C(=O)c2ccc(C)cc2)c(N)c1C#N	i	?	i	3%	2%
Cc1cc(C)cc(Cn2ncc(Cl)c(Cl)c2=O)c1	?	3.7µM*	23µM*	3.7µM*	?
Cc1cc2cc(CCNC(=O)c3c(-c4ccccc4Cl)noc3C)c(=O)[nH]c2cc1C	/	/	/	/	13µM*
Cc1cc(C)c2c(N)c3cccc(C)c3nc2n1	7.3µM*	21µM*	8.2µM*	16µM*	?
O=C(O)CCn1cc(/C=C/C(=O)c2ccc(Cl)cc2)c(-c2ccc(Br)cc2)n1	?	?	i	?	?
O=c1[nH]c(C2CCN(S(=O)(=O)Cc3ccccc3)CC2)nc2c1nnn2Cc1ccccc1Cl	i	-2%	i	-9%	26µM*
O=C(CCCn1c(=S)[nH]c2cc3c(cc2c1=O)OCO3)N1CCN(c2ccccc2F)CC1	i	22%	16µM*	?	23µM*
CCCc1n(CC)c2ccccc2[n+]1CC(O)COC1CCCCC1 (configuration not stated)	i	-2%	i	13%	3.3µM*
N=c1oc2ccccc2cc1-c1nc(-c2ccccc2)cs1	i	10µM*	23µM*	13µM*	?
CCOc1cc(CN2CCN(C(=O)c3cccc4ccccc34)CC2)ccc1OC	i	-1%	?	?	15µM*
SMILES	KB-3-1 tox	MCF10A rereplic	KB-V1 cytotox	SW480 rerep	ELG1 repair inh
Oc1c(C(Nc2cccc(C(F)(F)F)c2)c2ccncc2)ccc2cccnc12 (configuration not stated)	i	?	?	12µM*	?
C=C1SC(Nc2c(C)cccc2C)=NC12CCCCC2	i	15%	?	-22%	-1%
Cc1ccc(-c2nc(CSc3nc4ccccc4c(=O)n3C)cs2)cc1	?	?	12µM*	-4%	?
COc1ccc(C(C(=O)NCc2ccccc2)N(Cc2ccco2)C(=O)c2snc(C(N)=O)c2N)cc1OC (configuration not stated)	i	-5%	?	-2%	15µM*
COc1ccc(-c2noc(CN(C(=O)c3ccc4c(c3)OCO4)C(C)C)n2)cc1	i	0%	i	-6%	?
COc1ccc(CN(C)c2ncnc3sccc23)c(OC)c1OC	8.2µM*	?	4.6µM*	?	9.2µM*
CCC1CCCCN1C(=O)CCS(=O)(=O)c1cc2c(cc1C)NC(=O)CO2 (configuration not stated)	i	/	i	/	/
CCCNC(=O)CCc1c(C)nc2nc(CNC(=O)c3ccccc3)nn2c1C	i	/	i	/	/
Cc1ccc(OCC(=O)OCC(=O)NC2CCS(=O)(=O)C2)cc1C (configuration not stated)	i	/	i	/	/
Cc1ccc(C(=O)Nc2ccccc2C(=O)N2CC3(C)CC2CC(C)(C)C3)cc1 (configuration not stated)	i	26µM*	?	?	23µM*
Cc1c(C(=O)Nc2ccc(Cl)cc2)c2ccccn2c1CCc1ccncc1	i	?	i	2%	?
COc1cccc2c1C(=O)c1c(O)c3c(c(O)c1C2=O)CC(O)(C(C)=O)CC3OC1CC(N(C)C)C(O)C(C)O1 (configuration not stated)	?	-1%	7.3µM*	?	/
O=c1oc(-c2cccs2)nc2sc3c(c12)CCC3	i	-3%	i	-1%	-5%
Cc1nnc(NC(=O)C2CCN(C(=O)c3ccsc3)CC2)s1	i	/	i	/	/
Cc1ccccc1NC(=O)/C=C/c1ccc([N+](=O)[O-])s1	?	1.6µM*	?	0.16µM*	?
CCc1nc2c(OCC(=O)C(C)(C)C)cccn2c1N(C=O)Cc1ccccc1	i	/	i	/	/
COc1cc(NS(=O)(=O)c2ccc(OC)c(C)c2C)c(OC)cc1Cl	3.3µM*	?	i	5.6µM*	?
COc1ccc(OC)c2sc(N3CCN(C(=O)c4ccc5ncsc5c4)CC3)nc12	i	-6%	i	-524%	?
COc1ccc2nc(SCCOC(=O)Nc3ccc(Cl)cc3)nc(C)c2c1	?	?	15µM*	-105%	?
COc1ccc(-c2csc(NC(=S)NC(=O)c3ccco3)n2)cc1Br	?	?	?	21%	0%
